The record followed here is PubChem BioAssay (EPA / NIEHS).

Records with an inconclusive call do not appear. Activity calls are given as the source filed them. Rule for the calls: active = hit-call score of the fitted dose curve at least 0.9, where 1 is the maximum; inconclusive = response in the unintended direction; inactive = score below 0.9.

This experiment can be described thus: Tanguay_ZF_120hpf_SWIM_legacy: (Legacy) Oregon State University Tanguay Lab 120 Hour Post-fertilization zebrafish Assay for Swim Bladder Malformation (AID 2283654).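 Note: swim bladder malformation in each larva scored yes or no under brightfield.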 Here is the method: Tanguay_ZF_120hpf_legacy is a whole embryo, multiplexed endpoint assay using zebrafish larvae exposed for 120 hours post fertilization on a 96-well plate.Tanguay_ZF_120hpf_SWIM_legacy is one of one assay component(s) measured or calculated from the Tanguay_ZF_120hpf_legacy assay. It is designed to make measurements of zebrafish development as detected with brightfield microscopy of developing zebrafish embryos.Data from the assay component Tanguay_ZF_120hpf_SWIM_legacy was analyzed into 1 assay endpoints. This assay endpoint, Tanguay_ZF_120hpf_SWIM_legacy, was analyzed in the positive analysis fitting direction relative to DMSO as the negative control and baseline of activity. Using a type of morphology reporter, gain-of-signal activity can be used to understand changes in developmentals as they relate to the whole embryo. To generalize the intended target to other relatable targets, this assay endpoint is annotated to the zebrafish development intended target family, where the subfamily is swim bladder morphogenesis.
Zebrafish husbandry: Tropical 5D wild-type adult zebrafish were housed in at an approximate density of 1000 per 100 gallon tank at the Sinnhuber Aquatic Research Laboratory, Oregon State University, Corvallis, OR. Each tank was kept at standard laboratory conditions of 28C on a 14-h light/10-h dark photoperiod in fish water consisting of reverse osmosis water supplemented with a commercially available salt (Instant Ocean). Spawning funnels were placed into the tanks the night prior, and embryos were collected and staged. To increase bioavailability, the chorion was enzymatically removed using pronase (63.6mg/ml, >/= 3.5U/mg, Sigma-Aldrich: P5147) at 4 hours post fertilization (hpf) using a custom automated dechorionator.Chemical exposures: Six hpf dechorionated embryos were placed 1 embryo per well in a 96-well plate prefilled with 90 ul of EM using automated embryo placement systems (AEPS). Ten microliters of each row of dilution plate 2 was added to 2 exposure plates. The final DMSO concentration used was 0.64% (vol/vol). Thirty-two embryos were also exposed to 5uM trimethyltin chloride (positive control). Plates were sealed to prevent evaporation and foil covered to reduce light exposure and kept in a 28C incubator. Embryos were statically exposed until 120 hpf. At 24 hpf, embryos were assessed for photomotor response using a custom photomotor response analysis tool (PRAT) and for developmental toxicity endpoints (MO24: mortality at 24 hpf, DP: developmental progression, SM: spontaneous movement, and NC: notochord distortion). At 120 hpf, locomotor activity was measured using Viewpoint Zebralab and assessed for 18 endpoints. Zebrafish acquisition and analysis program (ZAAP), a custom program designed to inventory, acquire, and manage zebrafish data, was used to collect developmental endpoints as either present or absent (i.e., binary responses were recorded). If mortality occurred for an embryo (at either 24 or 120 hpf), the non-mortality endpoints were not measured.
On to `Cc1cccc(N)c1N`, for which the outcome was inactive. Take `N#CC(Br)Br`: the call was inactive. The same measure, in the same setting: in the case of `O=C(Nc1ccccc1)c1ccccc1I` it was “inactive”; in that of `CCOC(=O)[C@]1(c2ccccc2)Oc2ccccc2[C@@H]1N`, “inactive”; in that of `O=C(Oc1ccc(Br)cc1)N1CCN2CCC1CC2`, “inactive”. Still for that read-out and setting: in the case of `CCCCCCCCn1sccc1=O` it was “inactive”. On the same count and under the same terms, then `ClC1=C(Cl)[C@]2(Cl)[C@H]3[C@H]([C@@H]4C=C[C@H]3C4)[C@@]1(Cl)C2(Cl)Cl`, with “inactive”.

In the case of `C[C@]12C=CC3=C4CCC(=O)C=C4CC[C@H]3[C@@H]1CC[C@@H]2O`, the call was inactive. On the same count and under the same terms, in the case of `COC(=O)c1ccccc1N` it was “inactive”; in that of `Nc1ccc([N+](=O)[O-])cc1`, “inactive”; in that of `OCCCBr`, “inactive”. `O=C(O)C1C2CCC(O2)C1C(=O)O` (stereo not given): the outcome was inactive.

Turning to `CN(C)c1ccccc1`, the call was inactive. As to `Cc1ccc([N+](=O)[O-])cc1`, the molecule was classed as inactive.

Consider `Nc1ccc(N=Nc2ccccc2)cc1`, for which the molecule was called inactive.

For the molecule `OCCCl`, the outcome was inactive. On the same count and under the same terms, in the case of `CCN(CC)CCO` it was “inactive”; in that of `CCC(C)c1ccc(O)cc1` (stereo not given), “inactive”. `Oc1ccccc1Cl`: the result was inactive. Still for that read-out and setting: then `CCN(CC)N=O`, with “inactive”. On the same count and under the same terms, in the case of `CC(C)N(Cc1ccccc1)C(=O)C(C)(C)C` it was “inactive”. Consider `CN(C)[C@@H]1C(=O)C(C(N)=O)=C(O)[C@@]2(O)C(=O)C3=C(O)c4c(O)cccc4[C@@](C)(O)[C@H]3C[C@@H]12`, for which the molecule was classed as inactive. Regarding `Oc1ccc2ccc3cccc4ccc1c2c34`, the AC50 is 48.3 µM (active). On to `Clc1ccc(Cl)c(Cl)c1`, for which the call was inactive. On the same count and under the same terms, then `Cc1cc(N=Nc2ccccc2C)ccc1N`, with “inactive”; and `Clc1ccccc1Cl`, with “inactive”; and `CCOc1cccc(C2(N3CCN(c4ccccc4)CC3)CCC(C)CC2)c1` (stereo not given), with “inactive”. For `C=CCc1ccc2c(c1)OCO2`, the molecule was classed as inactive.

As to `O=C1CCCO1`, the molecule was classed as inactive.

Turning to `Cn1cc(-c2ccccc2)c(=O)c(-c2cccc(C(F)(F)F)c2)c1`, the result was inactive.

For the molecule `Nc1ccc(Cl)cc1N`, the molecule was called inactive.

On to `O=[N+]([O-])c1ccc(Oc2ccc(Cl)cc2Cl)cc1`, for which the molecule was called inactive.

Consider `CC(C)(C)OOC(=O)c1ccccc1`, for which the result was inactive. Same read-out and setting: in the case of `O=[N+]([O-])C(Br)(CO)CO` it was “inactive”.

`Cc1ccc(N)cc1`: the outcome was inactive. On the same count and under the same terms, then `CCCSC(=O)N(CCC)CCC`, with “inactive”; and `CCCCCCCCCCCCCN1CC(C)OC(C)C1` (stereo not given), with “inactive”. Take `CCC[CH2][Sn]([Cl])([CH2]CCC)[CH2]CCC`: the outcome was inactive.

Regarding `CC(C)(O)c1cnn2c(-c3ccc(F)c(-c4c(F)cccc4C#N)c3)cnc2n1`, the molecule was called inactive. Still for that read-out and setting: then `ClC1=C(Cl)C2(Cl)C3C(Cl)C=CC3C1(Cl)C2(Cl)Cl` (stereo not given), with “inactive”.
